Screens deposited in PubChem by National Center for Advancing Translational Sciences (NCATS).
HT1080 IDH1KD tx: HT-1080 IDH1 knockdown cell toxicity (counter line). HT-1080 IDH1 knockdown viability, ATP luminescence, 48 h. Potency, µM (highest dose often 46.1 µM), actives largely listed as cytotoxic. hit rate 2% among 360,000. AID 686971
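IDH1KD HT-1080 cells, 750/well, RPMI + 5% FBS; compound pinned after 2 h settling; 48 h, 37 °C; CellTiter-Glo luminescence; % activity normalised to DMSO and no-cell wells; curves fitted, classed by r2 and efficacy.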
DT40 TDP1 no CPT: qHTS for Inhibitors of human tyrosyl-DNA phosphodiesterase 1 (TDP1): qHTS in cells in absence of CPT; hit rate 15% among 420,000; AID 686978, 2013; DT40 Tdp1-/- hTDP1 cells, no CPT, ATP luminescence, 48 h; Potency, µM (highest dose often 46.2 µM), hits mostly inhibitors; further: nearly all actives have a fitted effect of over 55% in size
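Compound effects on proliferation are scored in DT40 Tdp1-/-;hTDP1 cells in the absence of CPT. ATP levels (CellTiter-Glo luminescence) are recorded after a ≥48 hr, 37 °C incubation.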
ELG1 repair inh: ELG1-dependent DNA repair inhibition. Potency, µM (highest dose often 46.1 µM), most hits filed as inhibitors. hit rate 2.3% among 330,000. HEK293T ELG1-luciferase reporter, luminescence, 16 h; DNA damage induced by 5-fluorouridine; further: nearly all actives have a fitted effect of over 55% in size
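Quantitative HTS, concentration-response format. 2,000 cells/well co-treated with 5-fluorouridine and compound, 16 hr in 5% CO2 at 37 °C; ONE-Glo luminescence read after 30 min.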
DT40 TDP1 CPT: DT40-hTDP1 cell growth loss with CPT | hit rate 12% among 420,000 | Potency, µM (doses to about 46.2 µM), most hits filed as inhibitors | AID 686979 | chicken DT40 Tdp1-/-;hTDP1 cells + 20 nM CPT, ATP luminescence, 48 h; further: nearly all actives have a fitted effect of over 55% in size
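Chicken DT40 Tdp1-/- cells stably complemented with human TDP1 were seeded at 400 cells/well in medium containing 20 nM camptothecin, exposed to pin-transferred compounds, and grown at 37 °C for at least 48 hr. Viability was read as ATP luminescence.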
IL1B secr inh: inflammasome signaling inhibition, IL-1 beta readout | THP-1 LPS/ATP IL-1B secretion, AlphaLISA, 16 h; stronger effect = lower value | AID 743279 | hit rate 4.7% among 360,000 | activity change, % at 57.5 µM; in the data active means activity change below about -50%; inconclusive means mostly about -30% to -49%
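THP-1 cells pretreated 1 hr with compounds (up to 57.5 uM final), then stimulated with LPS (250 ng/mL final) plus ATP (1.25 mM final); secreted IL-1B measured by AlphaLISA after 16 hr, decreased signal indicating inhibition.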
HT1080-NT tox: kills 2HG-producing HT-1080-NT fibrosarcoma cells; HT-1080-NT fibrosarcoma viability, CellTiter-Glo ATP luminescence, 48 h; Potency, µM (highest dose often 46.1 µM), hits mostly cytotoxic; hit rate 1.6% among 360,000; AID 686970;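 further: NT is the 2HG producing partner of a matched IDH1 knockdown line; nearly all actives have a fitted effect of over 55% in size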
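Compounds were tested in concentration-response format on HT-1080-NT cells for 48 hours at 37 degrees C. Cell viability came from CellTiter-Glo luminescence; curves were classified by r2, response magnitude and activity.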
Numbers stand for hits; – = inactive; ? = inconclusive; · = no result shown; ! = not confirmed by another sample. Rows were chosen to be rich in hits. Some 19% of all compounds tested hit in one or more screens of this group. Unless noted, the call rests on the fitted dose curve; in most records, active means well fitted curve in the direction sought with a large enough effect; inconclusive means small, poorly fitted or top-dose-only effect, or another doubt; inactive means no such curve, though single readings can be large; an effect the other way counts as inactive or inconclusive.

SMILES | HT1080 IDH1KD tx | DT40 TDP1 no CPT | ELG1 repair inh | DT40 TDP1 CPT | IL1B secr inh | HT1080-NT tox
COc1cccc(C2CC(=O)Nc3cc4c(cc32)CCC4)c1 (stereo unspecified) | 26µM | 2.6µM | – | 4.1µM | – | 23µM
Cc1cccc(N2CCN(CCNC(=O)C3COc4ccccc4C3)CC2)c1C (stereo unspecified) | · | 23µM | · | ? | · | ·
CC1CCc2c(nc3ncnn3c2NCCc2ccccc2F)C1 (stereo unspecified) | – | 13µM | ? | ? | · | –
COc1ccccc1N1CCN(C[C@@H](C(=O)NC(C)(C)C)c2ccccc2)CC1 | · | ? | · | – | · | ·
O=C1CN(C(=O)COC(=O)c2ccc(N3CCCCCC3)c([N+](=O)[O-])c2)c2ccccc2N1 | – | – | ? | – | – | –
Cn1cnc2c(SCc3ccccc3)ncnc21 | – | – | · | – | – | –
CCOC(=O)c1oc2c(c1C)-c1nn(Cc3ccc(Cl)cc3)cc1CC2 | · | 21µM | · | 16µM | · | ·
Cc1ccc(S(=O)(=O)N2CC(C(=O)O)=CC[C@H]2c2ccc(Cl)cc2)cc1 | – | – | – | – | – | –
COc1ccc2nc(NC(=O)c3sc4nc(C)cc(C)c4c3N)sc2c1 | – | ? | ? | – | – | –
c1ccc2sc(N3CCCN(Cc4nc(-c5cnccn5)no4)CC3)nc2c1 | – | ? | ? | – | – | –
COc1cc(O)c(C(=O)O)c(O)c1 | · | – | · | – | · | ·
O=C(COc1ccc2c3c(c(=O)oc2c1)CCC3)Nc1ccc(CCO)cc1 | – | – | – | – | -53 | –
CCC(=O)N1CCCC1(C)C(=O)Nc1ccc2scnc2c1 (stereo unspecified) | ? | – | · | – | – | ?
CC(Sc1nnc(-c2ccccc2)n1C)C(=O)NCc1ccco1 (stereo unspecified) | · | – | · | – | · | ·
Cc1ccc2oc(=O)c3cnn(CC(=O)NCCN(C)C)c3c2c1 | – | – | – | – | – | –
COc1cccc(NC(=O)CN(C)CC(=O)Nc2ccc(C)cc2Cl)c1 | – | 13µM | – | ? | – | –
COc1ccc2[nH]cc(CCNc3ccnc(-c4ccc(N(C)C)cc4)n3)c2c1 | · | 0.92µM | · | 1µM | · | ·
Cc1ccc2c(c1)cc(CN(Cc1cccnc1)C(=O)c1ccccc1)c1nnnn12 | – | – | ? | – | – | –
CN1CCc2c(c3ccccc3n2Cc2ccccc2)C1 | 16µM! | 18µM | – | 16µM | – | ?
Cc1ccc(C)c(N2CCN(C(=O)c3cnn(C(C)(C)C)c3C3CCN(C(=O)OC(C)(C)C)CC3)CC2)c1 | · | ? | · | 18µM | · | ·
O=C(Cn1c(=O)oc2cc(S(=O)(=O)N3CCCCC3)ccc21)N1CCCCC1 | – | – | – | – | – | –
O=C(NCc1ccccn1)c1ccc(OC2CCN(Cc3ccc(CO)o3)CC2)cc1 | – | – | – | – | – | –
CC1(C(=O)NS(=O)(=O)c2ccc(F)cc2F)CCN1C(=O)C1(c2ccc(Cl)cc2)CC1 (stereo unspecified) | – | – | · | ? | – | –
COc1cccc(CSc2nc3cc(OC)c(OC)cc3c3nc(CCn4nc(C)cc4C)nn23)c1 | · | – | · | – | · | ·
Cc1cccc(-n2cc(-c3ccc([N+](=O)[O-])cc3)[nH]c2=S)c1 | – | – | – | – | – | –
COCCN1CCn2c(nc3cc(NC(=O)NC4CCCCC4)ccc32)C1 | – | 16µM | ? | ? | – | –
CC1CCC(NC(=O)c2ccc(CS(=O)(=O)c3ccc(Cl)cc3)o2)CC1 (stereo unspecified) | · | 18µM | · | 18µM | · | ·
O=C(Nc1ccc(F)c(Cl)c1)c1cc(S(=O)(=O)N2CCCc3ccccc32)ccc1F | · | 15µM | · | 13µM | · | ·
